CASP6 VEID inh = human caspase-6 inhibitors, primary screen, biochemical, VEID-R110 fluorescence, single point, set 2. 350,000 tested, 0.53% active. AID 686996, 2013. inhibition, % at 12.5 µM. purified caspase-6, Z-VEID-R110 cleavage fluorescence. P55212;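 active means mean inhibition across replicates at least about 35%, with every replicate also reaching that limit, limit read from the data; inconclusive means only one of the two criteria met; inactive means neither criterion met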;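 further: 0% = median of neutral control wells and 100% = no fluorescence left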
Target sequence (P55212 24-179 limits assumed): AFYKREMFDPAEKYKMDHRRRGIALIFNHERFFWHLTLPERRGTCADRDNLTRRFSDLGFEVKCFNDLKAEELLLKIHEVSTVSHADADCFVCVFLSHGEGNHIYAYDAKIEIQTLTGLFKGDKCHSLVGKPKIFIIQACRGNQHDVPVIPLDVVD
Target sequence (P55212 194-293 limits assumed): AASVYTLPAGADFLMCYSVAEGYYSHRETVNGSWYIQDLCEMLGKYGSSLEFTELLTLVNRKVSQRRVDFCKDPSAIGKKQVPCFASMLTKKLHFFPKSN
ALR inh = inhibitors of human ALR sulfhydryl oxidase, primary screen, biochemical, H2O2 detection, HRP-luminol luminescence, single point; purified ALR, DTT oxidation; AID 485317, 2010; inhibition, % (concentration not given with the values); FAD-linked sulfhydryl oxidase ALR (Homo sapiens), P55789; 290,000 tested, 3.8% active;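 active means mean replicate inhibition above about 79%, with every replicate also reaching it, limit read from the data; inconclusive means only one of the two criteria met; inactive means mean below limit and not every replicate reaching it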
Target sequence (P55789 whole entry, looked up): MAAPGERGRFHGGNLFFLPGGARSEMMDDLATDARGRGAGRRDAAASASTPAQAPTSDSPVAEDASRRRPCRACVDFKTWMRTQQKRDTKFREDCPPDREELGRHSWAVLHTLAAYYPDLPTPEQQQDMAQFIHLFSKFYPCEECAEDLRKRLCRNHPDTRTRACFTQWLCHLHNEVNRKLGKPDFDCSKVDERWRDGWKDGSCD
NSD2 HMT inh = NSD2 histone methyltransferase inhibitors, primary screen, biochemical, AlphaScreen, single concentration, set 2; 310,000 tested, 0.54% active; inhibition, % at 12.5 µM; Histone-lysine N-methyltransferase NSD2 (Homo sapiens), O96028; NSD2 peptide methylation, 120 min; in the data active means inhibition above about 50%
PglD DTNB = C. jejuni PglD acetyltransferase inhibitors, primary screen, biochemical, DTNB colorimetric, single point | inhibition, % at 12.5 µM | 360,000 tested, 0.098% active | purified PglD enzyme, DTNB colorimetric CoA detection; in the data active means inhibition above about 16%, passing the limit was not always enough; inconclusive means no clear call, values can overlap the other calls
HIV Env fusion = inhibitors of HIV-1 Env-driven cell-cell fusion, primary screen, HeLa-JRFL effector, CEM21 target cells, luciferase; 360,000 tested, 1.1% active; AID 651610, 2012; inhibition, % at 12.3 µM;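 active means mean replicate inhibition score of at least 50 and every replicate individually at or above 50; inconclusive means only one of the two criteria met; inactive means mean below 50 and not all replicates reaching 50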;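 further: 0% = plate neutral controls and 100% = maraviroc near 300 nM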
CFTR F508del cor = F508del CFTR correction, initial screen, CFBE line, single point | CFBE cells, YFP halide quenching; stimulated with forskolin plus potentiator P3; % fluorescence drop versus neutral controls | activity (quench increase), % at 7.58 µM | 350,000 tested, 0.36% active;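 active means mean added fluorescence quench of at least 8% versus neutral control, with both replicates also reaching 8%; inconclusive means only one of the mean or replicate conditions met; inactive means mean below 8% and not both replicates reaching 8%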;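 further: cells transiently co-express mutant CFTR-F508del with the halide-sensitive YFP; corrector assay measuring rescue of mutant channel to the surface after 24 h compound exposure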
* hit, by the source's call; ? = inconclusive; nt = no result shown; ! = not confirmed by another sample; [ ] = dose if it differs, or a comment. The list is not random: actives were taken first. Their share in the collection is about 4.1%.

SMILES | CASP6 VEID inh | ALR inh | NSD2 HMT inh | PglD DTNB | HIV Env fusion | CFTR F508del cor
COc1ccc(-c2ccc3n(c2=O)C[C@@H]2[C@@H](CO)[C@H](C(=O)N4CCCCC4)[C@H]3N2C)cc1 | 1.2 | nt | nt | -0.6 | nt | -2.0
CCCCN1CC(=O)N2[C@H]3c4ccccc4OC[C@@H]3[C@H](c3ccccc3)[C@]2(C)C1=O | 1.9 | -0.8 | nt | 0.1 | 82.9* | 2.3
CN(Cc1ccco1)c1ncnc2ccc(-c3ccc4c(ccn4C)c3)cc12 | -0.7 | -3.3 | nt | 2.1 | -86.1 | 14.3*
N#C[C@H]1[C@H](c2ccccc2)[C@H](CO)N1S(=O)(=O)c1ccc(-c2ccccc2)cc1 | -3.3 | nt | nt | -1.6 | 0.4[16.7 µM] | -2.3
C[C@H](CO)N1C[C@H](C)[C@H](CN(C)S(=O)(=O)c2ccc(F)cc2)Oc2ncc(/C=C/c3ccccc3)cc2C1=O | -2.3 | nt | nt | 1.3 | 49.8*![16.7 µM] | 1.6
COc1ccc([C@@H]2[C@@H]3C(=O)N(C(C)(C)C)C(=O)[C@@H]3[C@]3(Cc4ccccc4)C(=O)N(c4ccc(Br)cc4)C(=O)N23)cc1 | nt | 1.0 | nt | -0.3 | nt | nt
Cc1[nH]nc(-c2ccc(O)cc2O)c1-c1nc2ccccc2s1 | 6.9 | 86.5* | 11.3 | nt | -6.9 | -1.6
CCC(=O)N1CC2(C1)CN(Cc1cccc(F)c1)[C@@H](CO)c1c2c2ccc(OC)cc2n1C | nt | nt | nt | nt | nt | 1.0
COc1ccccc1-[n+]1c(C)cc(/C=C2\Sc3ccccc3N2C)cc1C | -12.8 | 98.2* | 39.8 | -14.0 | -8.6 | -22.9
CN1CCN(/N=C/c2ccc(N(c3ccccc3)c3ccccc3)cc2)CC1 | 0.6 | 95.7* | nt | 4.8 | 27.0 | -1.0
CCC(C)(C)c1ccc(Oc2cccc(C(=O)O)c2)cc1 | 2.6 | 39.3 | -0.3 | 7.9 | -8.1 | -4.5
CCOC(=O)/C(C#N)=C\C=C1C=CN(C)C=C1 | nt | 99.0* | 8.2 | -7.1 | nt | nt
C/C(=N\NC(=O)c1cc(Br)ccc1O)c1ccccn1 | -4.8 | 84.9* | -2.4 | -3.6 | nt | -2.7
CC(C)NC(=O)N(C)C[C@H]1OCc2ccccc2-c2c(n(C)c3ccccc23)C(=O)N([C@@H](C)CO)C[C@@H]1C | -0.8 | nt | nt | -0.7 | nt | -1.2
COc1ccc(CCNCCC(c2ccccc2)c2ccccc2)cc1OC | -4.5 | nt | 45.0 | 1.2 | -18.7 | 3.4
C[C@H]1CN([C@@H](C)CO)C(=O)c2c(c3ccccc3n2C)-c2ccccc2CO[C@@H]1CN(C)S(=O)(=O)c1ccc(Cl)cc1 | -2.4 | nt | nt | -0.7 | nt | -10.0
CCCCc1c(-c2ccccc2OC)ncn1Cc1ccc(C)cc1 | 1.3 | nt | nt | nt | 61.3* | 2.0
COc1ccc2nc(C)cc(N/N=C/c3cccc(OC)c3O)c2c1 | -1.0 | 87.4* | 3.7 | -9.7 | -5.6 | -7.4
CN1CCN(C(=O)[C@@H]2[C@@H](CO)[C@@H]3Cn4c(cccc4=O)[C@@H]3N2Cc2cc(F)ccc2F)CC1 | -1.7 | nt | nt | -2.7 | nt | -0.8
C/C=C/c1ccc2c(c1)O[C@H](CN(C)C(=O)c1ccccn1)[C@H](C)CN([C@@H](C)CO)S2(=O)=O | 1.9 | nt | nt | -2.7 | 17.0[16.7 µM] | -1.7
COc1ccc(S(=O)(=O)N(C)C[C@H]2Oc3ncc(C#CC4(O)CCCC4)cc3C(=O)N([C@H](C)CO)C[C@H]2C)cc1 | -0.2 | nt | nt | 6.0 | nt | -0.7
COc1ccccc1CNC(=O)C[C@H]1CC[C@@H]2[C@H](COC[C@@H](O)CN2C(=O)Nc2ccccc2)O1 | -0.3 | nt | nt | -0.2 | nt | 0.0
COCCNC(=O)CNS(=O)(=O)c1ccc2nc(C)sc2c1 | nt | -4.7 | -1.6 | 0.5 | nt | nt
C=CCc1cc(OC)ccc1OCC(O)CN1CCN(c2ccc(OC)cc2)CC1 (stereo unspecified) | 2.8 | 79.4*! | 14.1 | -0.1 | 18.4 | -2.1
CSCc1cc(N2CCOCC2)nc(SCc2ccc(Cl)c(Cl)c2)n1 | 4.3 | -12.4 | -6.2 | 1.7 | 62.8* | nt
SMILES | CASP6 VEID inh | ALR inh | NSD2 HMT inh | PglD DTNB | HIV Env fusion | CFTR F508del cor
COc1ccccc1OCC(=O)NNC(=S)NC(=O)c1ccco1 | nt | 89.2* | nt | 2.4 | nt | nt
CN(CC(=O)NCC(=O)Nc1ccc(F)cc1)CC(=O)Nc1ccc(Cl)c(C(F)(F)F)c1 | 1.2 | nt | -7.0 | 3.6 | nt | -0.8
CC(C)(C)c1cc(C(=O)N/N=C/c2ccc(O)cc2)n(-c2ccccc2)n1 | nt | 93.7* | 3.9 | -6.2 | 59.8 | nt
ClCC1NCC(c2ccccc2Cl)c2c1[nH]c1ccccc21 (stereo unspecified) | -0.5 | 97.9* | -27.6 | nt | -1.8 | -7.1
Cc1cc(O)c(/C=N/Nc2ccc(F)cc2)c(=O)o1 | 1.1 | -52.7 | 3.7 | 0.8 | 28.3 | -1.5
COc1ccc(NC(=O)Nc2ccc3c(c2)CC(=O)N([C@@H](C)CO)C[C@@H](C)[C@H](CN(C)S(C)(=O)=O)O3)cc1 | 2.1 | nt | nt | nt | nt | -2.3
Cc1nc(N)sc1N=Nc1ccc(F)cc1 | -1.2 | 98.3* | 2.7 | nt | nt | 0.0
CCCC(c1nnnn1CCOC)N(Cc1cc2cc(C)c(C)cc2[nH]c1=O)CC1CCCO1 (stereo unspecified) | 6.7 | 99.3* | 2.9 | 3.1 | nt | -4.3
C[C@@H]1CN([C@@H](C)CO)C(=O)c2cc(NC(=O)Cc3ccccc3)ccc2O[C@@H](C)CCCCO[C@@H]1CN(C)C(=O)Nc1cccc2ccccc12 | -0.7 | nt | nt | -1.2 | -5.6[16.7 µM] | -0.7
C=CCN1C(=O)/C(=C/C=C2/N(CC)c3ccc(S(=O)(=O)N(C)C)cc3N2CC)SC1=S | 1.4 | 74.2 | 5.4 | nt | 28.5 | 11.4*
COc1ccc(CCN(C)Cc2ccc(OCc3ccccc3)c(OC)c2)cc1OC | nt | 99.3* | 7.0 | -0.9 | -5.5 | nt
Cc1ccc(C)c(OCC(O)CN2CCC(Cc3ccccc3)CC2)c1 (stereo unspecified) | -3.7 | -5.9 | 17.4 | -1.7 | 55.5* | 0.7
CCCCCNC(=O)C(c1ccncc1)n1c(=O)c(-c2cc3ccccc3[nH]2)nc2ccccc21 (stereo unspecified) | -1.8 | nt | nt | nt | 74.9* | 0.3
COc1cc(/C=C(\C#N)C(=O)NCc2cccs2)ccc1O | nt | 99.5* | 4.8 | -1.2 | nt | nt
CC1=C(C(=O)N(C(C)C)C(C)C)CC(CC(=O)NCc2cccc3ccccc23)C(=O)N1CCCN1CCCC1=O (stereo unspecified) | 1.0 | nt | nt | -0.5 | nt | 1.5
[O-]c1c[n+](-c2ccc(-[n+]3cc([O-])on3)cc2)no1 | 9.8 | 98.1* | nt | nt | 3.3 | -0.4
COC(=O)c1ccc(N2NC(=O)/C(=C/c3ccc(-c4ccc(Cl)c(C(=O)O)c4)o3)C2=O)cc1 | 57.9* | nt | -1.6 | nt | -8.3 | -0.5
Cc1ccc(S(=O)(=O)N/N=C\c2ccc(C)o2)cc1 | 40.6* | 14.8 | 3.0 | nt | nt | 2.0
CCOC(=O)c1[nH]c2ccc(OC)cc2c1N=CN(C)C | nt | 98.1* | 2.5 | 0.4 | -18.3 | nt
C[C@@H]1CN([C@@H](C)CO)C(=O)Cc2cc(N(C)C)ccc2O[C@H]1CN(C)C(=O)Nc1ccc2c(c1)OCO2 | -0.1 | nt | nt | -0.7 | 20.3[16.7 µM] | -0.2
CCN(C(=O)C1CCN(c2nc(-c3ccc(OC)cc3)no2)CC1)c1ccc(OC)cc1 | -2.2 | -6.5 | nt | 1.8 | 59.9* | 0.5
